Screen size: about 310,000 compounds; about 14,000 (4.5%) showed an effect of 50% or more. The effect is printed as a negative number. The entries come from a sample that favours strong results as a whole.
Molecular target: human ether-à-go-go-related gene (hERG) potassium channel (human, UniProt Q12809)
Test: primary screen, population patch clamp on CHO cells stably expressing hERG; higher = less effect of the substance
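Note: peak tail current of the secondary pulse compared with the same well before compound.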

human ether-à-go-go-related gene (hERG) potassium channel, sequence (Q12809 whole entry, looked up): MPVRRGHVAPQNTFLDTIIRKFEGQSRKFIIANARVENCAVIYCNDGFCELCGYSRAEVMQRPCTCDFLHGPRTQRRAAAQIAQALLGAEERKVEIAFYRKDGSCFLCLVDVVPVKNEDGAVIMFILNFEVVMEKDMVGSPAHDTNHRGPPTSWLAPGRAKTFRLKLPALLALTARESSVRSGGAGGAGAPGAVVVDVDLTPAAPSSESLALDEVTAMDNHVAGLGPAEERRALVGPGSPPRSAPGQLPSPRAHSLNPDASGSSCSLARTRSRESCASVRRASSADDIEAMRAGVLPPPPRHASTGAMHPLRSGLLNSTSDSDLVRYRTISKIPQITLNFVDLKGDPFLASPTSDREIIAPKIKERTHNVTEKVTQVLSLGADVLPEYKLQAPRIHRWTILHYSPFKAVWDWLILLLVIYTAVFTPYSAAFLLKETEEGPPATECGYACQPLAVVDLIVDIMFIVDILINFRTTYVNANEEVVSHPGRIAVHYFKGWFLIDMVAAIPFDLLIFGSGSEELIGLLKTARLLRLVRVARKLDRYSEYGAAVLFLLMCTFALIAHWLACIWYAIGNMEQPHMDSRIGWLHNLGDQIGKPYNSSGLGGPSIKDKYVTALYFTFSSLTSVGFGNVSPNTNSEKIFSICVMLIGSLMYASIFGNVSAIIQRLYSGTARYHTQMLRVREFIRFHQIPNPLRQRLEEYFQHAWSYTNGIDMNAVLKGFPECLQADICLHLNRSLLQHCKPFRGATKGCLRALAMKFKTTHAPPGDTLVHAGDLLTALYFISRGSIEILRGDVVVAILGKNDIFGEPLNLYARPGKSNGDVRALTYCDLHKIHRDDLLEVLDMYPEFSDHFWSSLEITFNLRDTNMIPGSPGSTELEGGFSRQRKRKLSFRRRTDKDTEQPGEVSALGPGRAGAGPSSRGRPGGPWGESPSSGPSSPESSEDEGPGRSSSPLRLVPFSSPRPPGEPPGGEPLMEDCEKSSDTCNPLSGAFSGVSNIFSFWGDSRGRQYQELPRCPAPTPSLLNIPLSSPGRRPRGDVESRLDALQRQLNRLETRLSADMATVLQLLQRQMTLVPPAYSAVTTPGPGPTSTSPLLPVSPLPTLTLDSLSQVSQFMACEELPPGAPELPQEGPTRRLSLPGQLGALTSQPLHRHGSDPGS

Compound | hERG current change (%, negative = inhibition) at 10uM
O=C(NCCCN1CCCC1)c1ccc(CS(=O)(=O)c2ccc(Cl)cc2)o1 | -6.15%
COc1ccc(-n2c(SCC(=O)NCCCN3CCCC3=O)nnc2C(C)N2CCCCC2)cc1 (centres unmarked) | 43.4%
O=C(COc1ccccc1Cl)c1ccc2c(c1)CCCC2 | -0.256%
Cc1cccc(CN2CCN(CCCc3ccccc3)CC2)c1.O=C(O)C(=O)O | -75.4%
O=C(COc1ccccc1Cl)NCCNC(=O)c1cccnc1 | -3.71%
COC(=O)c1ccccc1NC(=O)NCc1ccccc1 | -3.24%
O=C(Nc1ccc(-c2cn3ccccc3n2)cc1)c1ccco1 | -11.4%
Cc1ccc(C(=O)N(Cc2nnc(-c3ccc(Cl)cc3)o2)C2CC2)o1 | -32.6%
COc1ccc(S(=O)(=O)NCC2CCCO2)cc1NC(=O)c1ccc(Cl)cc1 (centres unmarked) | -54%
COc1ccc(NC(=O)Cn2c(=O)oc3cc(S(=O)(=O)N4CCCC4)ccc32)c(OC)c1 | 7.38%
CCC(CC)C(=O)Nc1cc([N+](=O)[O-])ccc1F | -2.25%
O=C(c1cccc(Cl)c1)N1CCN(Cc2ccc3c(c2)OCO3)CC1 | -16.6%
COc1ccc(OC)c(CN2CCN(CC(=O)Nc3ccccc3C(=O)NC3CC3)CC2)c1 | -82.5%
Fc1ccc(-n2cc(CNCCc3cccnc3)c(-c3ccccc3Cl)n2)cc1 | -51.9%
COc1ccccc1C(=O)NC(=O)COC(=O)c1oc2ccccc2c1C | 1.8%
O=C(CN1CCN(c2ccccn2)CC1)Nc1ccc2ccccc2c1 | -43.9%
Cc1ccc(C(=O)NC2CC(=O)N(c3ccc4c(c3)OCCO4)C2)cc1[N+](=O)[O-] (centres unmarked) | 14.6%
CN1CCN(CC(=O)Nc2ccc(OCc3ccccc3)cc2)CC1.Cl | -9.11%
CCC(C)OC(=O)C[N+](C)(C)CCOC1CC2CCC1(C)C2(C)C.[Cl-] (centres unmarked) | -17.3%
COc1ccc(NC(=O)c2cn(CCC#N)nc2-c2cccs2)cc1 | -11.3%
COC(=O)C1=C(C(=O)OC)SC2(S1)C(C(=O)OC)=C(C(=O)OC)SC1=C2c2cc(C)ccc2NC1(C)C | 14.3%

Compound | hERG current change (%, negative = inhibition) at 10uM
Cc1c(CCOC(=O)C23CC4CC(CC(C)(C4)C2)C3)sc[n+]1CC(=O)c1ccccc1.[Br-] | -26.7%
CN(C)S(=O)(=O)N1CCN(c2cc(Cl)ccc2Cl)CC1 | -8.38%
O=C(O)c1ccc2c(c1)S(=O)(=O)c1cc(Cl)ccc1C2=O | 19.5%
COc1c(C)cc(C(=O)C2CCCN(Cc3cnc(C)s3)C2)cc1C (centres unmarked) | -7.68%
CC(C)(C)c1ccc(C(=O)N2CCC(C(=O)NC3CC3)CC2)cc1 | -2.74%
CN(C(=O)c1cccnc1)c1nnc(-c2cnccn2)s1 | 8.06%
CC(C)(Oc1ccc(Cl)cc1)C(=O)NCC(c1cccs1)N1CCOCC1 (centres unmarked) | -5.84%
COc1ccc(CCNC(=O)CSc2ccc3nnc(CCNC(=O)c4ccccc4)n3n2)cc1OC | 6.1%
OCC1(Cc2ccccc2C(F)(F)F)CCN(Cc2cccc3cnccc23)CC1 | -11%
O=C(O)COCC(=O)N1CCCN(c2ccc(C(F)(F)F)cn2)CC1 | 14.3%
CCCN1C(=O)c2ccccc2NC1c1ccc(C)cc1 (centres unmarked) | -4.35%
Cc1onc(-c2ccccc2Cl)c1C(=O)Nc1ccc(-c2nnc3n2CCCCC3)cc1 | -4.31%
O=C1c2ccccc2C(Nc2ccc3c(c2)OCCO3)N1Cc1ccccc1 (centres unmarked) | -18.2%
O=C(CSc1nnc(-c2ccncc2)n1Cc1ccco1)Nc1nccs1 | -27%
FC(F)(F)c1cccc(-c2nc3nc(Cl)c(Cl)nc3[nH]2)c1 | 30.4%
C/C=C/c1ccc(OCCCNCC(C)O)c(OC)c1 (centres unmarked) | -29.2%
CCOc1ccc(N2CC(C(=O)Oc3ccccc3)CC2=O)cc1 (centres unmarked) | -10.9%
Cc1sc2ncnc(N3CCC(C(=O)NNC(=O)COc4ccc(Br)cc4)CC3)c2c1C | -68.5%
O=C(NCc1ccc2c(c1)OCO2)C(=O)NCC(c1ccco1)N1CCN(c2ccccc2)CC1 (centres unmarked) | 16%
O=[N+]([O-])c1ccc(C(=S)N2CCN(Cc3ccccc3)CC2)cc1 | -57.6%
CCCOc1ccccc1N/C(=N\S(=O)(=O)c1ccc(C)cc1)Nc1nc(C)cc(C)n1 | 26.1%

Compound | hERG current change (%, negative = inhibition) at 10uM
Cc1nn(C)cc1CN1CCCC(C(=O)c2ccc(-c3ccccc3)c(F)c2)C1 (centres unmarked) | -15.3%
CCC(C)Sc1nc2c(c(=O)[nH]c(=O)n2C)n1Cc1ccc(Cl)cc1 (centres unmarked) | 1.92%
Cc1ccc(C)c(N2CCN(C(=O)c3ccc(N4CCOCC4)c([N+](=O)[O-])c3)CC2)c1 | -21.2%
S=C(NCCCc1ccccc1)Nc1ccc(Br)cc1 | 17.9%
NNC(=O)COc1ncn(-c2ccccc2)n1 | 18%
O=C(CSc1nc2c(c(=O)n1-c1ccc(Br)cc1)SCC2)NCC1CCCO1 (centres unmarked) | -60.9%
O=C(O)CC(NC(=O)C(c1ccccc1)c1ccccc1)c1cccc([N+](=O)[O-])c1 (centres unmarked) | 2.05%
CCN(C(=O)COC(=O)c1cccnc1Nc1ccccc1F)C1CCS(=O)(=O)C1 (centres unmarked) | -9.99%
CCCCC(=O)Nc1ccc2c(c1)nc(CCNC(=O)c1ccco1)n2C | -11.1%
COC(=O)C1=C(COc2ccccc2)NC(=O)NC1c1ccc(Br)cc1 (centres unmarked) | 0.599%
O=C(/C=C/c1ccccc1[N+](=O)[O-])NNC(=O)c1ccncc1 | -7.86%
O=C(C1=C[C@H](c2coc3ccccc3c2=O)C[C@H](OCc2ccc(CO)cc2)O1)N1CCN(Cc2ccccc2)CC1 | -61.7%
Cc1ccc(C)c(N2CCN(CCCc3ccccc3)CC2)c1 | -59.9%
O=C(O)C(=O)O.O=[N+]([O-])c1ccc(CNC2CCCc3ccccc32)cc1 (centres unmarked) | -51.7%
CCCCOc1ccc(/C=C/C(=O)N(CC)CC(=O)Nc2ccc3c(c2)OCCO3)cc1OC | -28.9%
O=C(COc1ncnc2ccccc12)Nc1ccc(S(=O)(=O)N2CCOCC2)cc1 | 9.94%
CN(C)c1ccc(NC(=O)C2C3C=CC(C3)C2C(=O)O)cc1 (centres unmarked) | 7.65%
COc1ccc(S(=O)(=O)NCC2CCCO2)cc1NC(=O)c1ccccc1 (centres unmarked) | -15.4%
OCCOCCn1c(CCNc2nc(-c3ccc(F)cc3)cs2)nc2cc(C(F)(F)F)ccc21 | -61.1%
COc1ccccc1OCC(=O)NCCS(=O)(=O)N1CCN(c2ccc(F)cc2)CC1 | -60.8%
CCn1ncc([C@@H]2C[C@H]3CN(Cc4cccc(Cl)c4)C(=O)[C@]34CCCN24)c1C | -33%

Compound | hERG current change (%, negative = inhibition) at 10uM
Cc1oc(-c2ccccc2Cl)nc1CN1CCCN(C(=O)c2ccco2)CC1 | -65.4%
O=C(Nc1ccc(F)cc1F)c1ccco1 | 2.94%
CN1CCN(c2ccccc2NC(=O)c2ccc([N+](=O)[O-])cc2Cl)CC1 | -34.9%
CCN(CC(=O)NCc1ccc(F)cc1)C(=O)/C=C/c1cccs1 | -40.9%
CCOC(=O)c1cnc2c(OC)cccc2c1N1CC(C)CC(C)C1 (centres unmarked) | -17.1%
CCOc1ccccc1-n1c(SCC(=O)NC(C)(C)C)nnc1-c1ccoc1C | 1.75%
O=C(CSc1nc2cc([N+](=O)[O-])ccc2n1-c1ccc(F)cc1)NC1CCS(=O)(=O)C1 (centres unmarked) | -52.6%
CCN(CC)CCCN(C(=O)c1ccccc1C)c1nc(-c2ccc(OC)cc2)cs1 | -55.5%
CCCCN(C)CCN1C(=O)C2C(C(=O)Nc3ccc(C)cc3)C3C=CC2(O3)C1C(=O)NC1CCCCC1 (centres unmarked) | -26.1%
Cc1ccc(Nc2nc(NCc3ccco3)c3ccccc3n2)cc1.Cl | 16.9%
Cc1nc(N=C(N)N)nc2ccccc12 | 23.6%
COC(=O)c1ccc(Nc2cc(C)nc3ccc(C)cc23)cc1.Cl | -55.6%
CCOC(=O)c1c(C)nc2c(c1-c1ccccc1)C(=O)CC(C)(C)C2 | -16.8%
COCCn1c(-c2ccc(OC)c(OC)c2)nc2ccccc21 | -21.6%
O=C(/C=C/c1ccc(Br)cc1)NC1CCCCCC1 | -4.17%
CCOc1ccc(N(C)S(=O)(=O)c2cc(-c3cc(C)no3)ccc2C(C)C)cc1 | 4.4%
Cc1ccc(NC(=O)/C=C\C(=O)O)c([N+](=O)[O-])c1 | 21.4%
CCOc1ccc(CCNC(=O)COC(=O)c2cccnc2OCC)cc1OCC | -1.87%
Cc1c(C)c2ccc(OCC(=O)NCCN3CCOCC3)c(C)c2oc1=O | 1.61%
O=C(CSc1nnnn1-c1cccc2ccccc12)N1CCOCC1 | -25%

Source: paper PMC4336329 (PLoS ONE, 2015)
